# Laboratory results reported in PubChem BioAssay (NCI).
# The panel holds about 79,000 compounds, 15% with a hit somewhere; the sample as a whole holds those more often. Unmarked numbers belong to inactive results. Activity calls are given as the source filed them. Cut-off read from the data, not from the text of the source: active = growth inhibition above about 70%; inactive = the rest.
# Assays:
# [1] = NCI Yeast Anticancer Drug Screen. Data for the rad50 strain (AID 155);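 note: 0% = growth of vehicle-only cultures of the same strain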; conditions: S. cerevisiae rad50 strain growth inhibition, hits give high values
# How it was run: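 Inhibition values express reduced yeast growth in compound-treated cultures relative to vehicle-treated controls.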
# [2] = NCI Yeast Anticancer Drug Screen. Data for the mec2-1 strain (AID 157); conditions: S. cerevisiae mec2-1 strain, hits give high values
# How it was run: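 Cells of the genetically defined mec2-1 yeast strain are incubated with test compound. Inhibition of growth is calculated against vehicle-treated controls.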
# [3] = NCI Yeast Anticancer Drug Screen. Data for the sgs1 mgt1 strain (AID 161);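 note: 0% = growth of cultures given vehicle only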; conditions: S. cerevisiae sgs1 mgt1 strain, hits give high values
# How it was run: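 Test agents were incubated with a DNA-repair-mutant yeast strain. Growth was then read and compared against vehicle-treated controls.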
# [4] = NCI Yeast Anticancer Drug Screen. Data for the cln2 rad14 strain (AID 165);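 note: 0% = growth equal to vehicle treated cultures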; conditions: S. cerevisiae cln2 rad14 strain, hits give high values
# How it was run: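 The screen exposed genetically defined yeast (cln2 rad14) to test compounds and scored growth inhibition relative to vehicle-treated controls.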
# [5] = NCI Yeast Anticancer Drug Screen. Data for the bub3 strain (AID 167); conditions: S. cerevisiae bub3 mutant strain, hits give high values
# How it was run: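 Steps: expose the mutant yeast strain to compound; grow alongside vehicle-treated cultures; measure growth; express inhibition against the vehicle cultures.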
# [6] = NCI Yeast Anticancer Drug Screen. Data for the mlh1 rad18 strain (AID 175); conditions: S. cerevisiae mlh1 rad18 strain growth inhibition, hits give high values
# How it was run: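 Compound-treated yeast growth, normalised to vehicle controls. Strain bears defined DNA repair mutations.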
# [7] = at 5.0 µM (retest, dose inferred, filed as 0.5)
# [8] = at 50.0 µM (retest, dose inferred, filed as 5.0)
SMILES,"growth inhibition [1, 7]","growth inhibition [1, 8]",growth inhibition ([1]; at 50.0 µM),"growth inhibition [2, 7]","growth inhibition [2, 8]",growth inhibition ([2]; at 50.0 µM),"growth inhibition [3, 7]","growth inhibition [3, 8]",growth inhibition ([3]; at 50.0 µM),"growth inhibition [4, 7]","growth inhibition [4, 8]",growth inhibition ([4]; at 50.0 µM),"growth inhibition [5, 7]","growth inhibition [5, 8]",growth inhibition ([5]; at 50.0 µM),"growth inhibition [6, 7]","growth inhibition [6, 8]",growth inhibition ([6]; at 50.0 µM)
Cc1cc(O)ccc1N=Nc1ccccc1,10%,99% (active),99.7% (active),-1%,99% (active),99.8% (active),-1%,99% (active),99.7% (active),-8%,99% (active),99.4% (active),14%,99% (active),99.5% (active),1%,99% (active),99.7% (active)
Cc1cc(N(CCOS(C)(=O)=O)CCOS(C)(=O)=O)ccc1C=Nc1cccc(Cl)c1,10%,80% (active),90.3% (active),44%,56%,51.5%,4%,61%,70.8% (active),-3%,57%,13.1%,0%,15%,29.7%,24%,92% (active),96.2% (active)
CN(C)C(N)=NC#N,25%,47%,73.2% (active),22%,86% (active),75.7% (active),27%,96% (active),51.2%,20%,54%,9.65%,29%,95% (active),65.2%,33%,71% (active),67%
CCCCN(CCCC)CC(O)c1ccc(CCc2ccccc2)cc1 (configuration not stated),-6%,91% (active),99.2% (active),22%,92% (active),98.7% (active),13%,99% (active),99.5% (active),-7%,88% (active),98.7% (active),-4%,92% (active),76.2% (active),28%,97% (active),99.3% (active)
Cc1cc(N)c2cc(OCCOc3ccc4nc(C)cc(N)c4c3)ccc2n1,68%,91% (active),97.5% (active),69%,94% (active),95.2% (active),77% (active),93% (active),92.5% (active),71% (active),92% (active),84.7% (active),79% (active),95% (active),93.7% (active),91% (active),94% (active),95.2% (active)
Cc1cccc(/C=N/NC(=S)Nc2ccc(Cl)cc2)n1,6%,98% (active),70% (active),0%,97% (active),81.8% (active),-5%,98% (active),87% (active),-25%,96% (active),86.5% (active),-12%,98% (active),87.2% (active),35%,98% (active),88.8% (active)
O=C1CN(/N=C\c2ccc([N+](=O)[O-])o2)C(=O)N1,11%,48%,56.5%,4%,29%,15.2%,2%,39%,41%,-5%,18%,-8.35%,3%,26%,27.5%,19%,65%,69.8%
CC1(C)CC(O)C(O)C1 (configuration not stated),-2%,-2%,-4%,2%,0%,7.25%,0%,-1%,12.6%,-2%,-13%,67.5%,2%,11%,-1.7%,-1%,-4%,-5.6%
Cc1ccc(C)c2[nH]c(-c3ccccc3)cc12,-1%,99% (active),99.3% (active),-37%,99% (active),99.2% (active),0%,99% (active),99.3% (active),0%,99% (active),99.1% (active),-5%,99% (active),99.2% (active),-1%,99% (active),99.2% (active)
N#Cc1ccccc1NC1OCC(O)C(O)C1O (configuration not stated),-149%,-139%,0.45%,-45%,-45%,-3.35%,-61%,-79%,10.6%,-58%,-53%,16.1%,-67%,-74%,7.2%,-145%,-105%,-3.35%
CSC(=Nc1ccccc1)NC(=O)Nc1ccc(Cl)cc1,-8%,-11%,-1.45%,5%,-15%,5%,-34%,-17%,-2.1%,-18%,-17%,-31.2%,-22%,-4%,2.55%,-7%,-5%,3.15%
O=C(O)c1ccccc1NC(c1ccccc1)c1ccc2cccnc2c1O (configuration not stated),-15%,94% (active),96.8% (active),-3%,91% (active),93% (active),0%,87% (active),96.8% (active),-39%,88% (active),93.3% (active),-17%,95% (active),93.7% (active),-14%,96% (active),93.5% (active)
O=C1/C(=C/c2ccc(F)cc2)CNC/C1=C\c1ccc(F)cc1,12%,44%,79.2% (active),5%,36%,84.8% (active),-2%,31%,79.2% (active),35%,43%,70.6% (active),-11%,37%,79.8% (active),16%,53%,85.5% (active)
CC(=O)Oc1c(-c2ccccc2)cc([N+](=O)[O-])cc1[N+](=O)[O-],13%,93% (active),95.8% (active),19%,93% (active),93.5% (active),31%,88% (active),93.6% (active),17%,59%,74.4% (active),24%,65%,94.5% (active),54%,97% (active),91.7% (active)
CC1CN(C(=S)NNC(C)c2cc3ccccc3cn2)CC(C)O1 (configuration not stated),30%,96% (active),87% (active),38%,99% (active),89.8% (active),26%,98% (active),90.5% (active),15%,98% (active),90% (active),39%,99% (active),88.2% (active),39%,98% (active),91.3% (active)
COc1ccc2c(c1)CCCN2CCCCCCCCCCN1CCCCC1,13%,38%,71.3% (active),7%,34%,56.9%,36%,73% (active),80.8% (active),28%,28%,71.2% (active),35%,60%,59.8%,25%,25%,61.4%
CCCCc1c(O)c(N=NC(=O)C[n+]2ccccc2)c2ccccc2c1O,-2%,10%,8.55%,-3%,32%,11.6%,2%,27%,17.8%,2%,-3%,40.1%,-3%,-1%,13.5%,-2%,21%,4.75%
COC(CC[P+](c1ccccc1)(c1ccccc1)c1ccccc1)(C(=O)c1ccccc1)c1ccccc1 (configuration not stated),91% (active),99% (active),98.7% (active),97% (active),99% (active),99.7% (active),88% (active),99% (active),99.8% (active),90% (active),99% (active),98.8% (active),94% (active),100% (active),99.7% (active),92% (active),100% (active),99.5% (active)
Cc1[nH]c2ccccc2c1SCc1ccccc1,-5%,99% (active),99.2% (active),2%,100% (active),99.7% (active),0%,100% (active),99.5% (active),-2%,99% (active),99.3% (active),-6%,99% (active),99.5% (active),-7%,98% (active),99.3% (active)
